Results filed as inconclusive are left out. A number with no mark means an inactive call. The source made the active and inactive calls. Calls come from the whole dose curve; as a rule, active = well fitted cell-killing curve with a large enough effect; inconclusive = small, poorly fitted or top-dose-only effect, or effect the other way; inactive = no such curve, though single readings can be large or run the other way.

The record followed here is PubChem BioAssay (NCATS).
Potency is the fitted concentration of half-maximal effect.

This test is described as follows: Quantitative highthroughput screen to assess conditional lethalithy of SEM cells grown in RPMI1640 with unreated serum (RPMI+s) (AID 1963883). Note: nearly all actives have a fitted effect of over 35% in size. The settings on record: SEM B-ALL cells, CellTiter-Glo viability, 48 h; series mostly up to 45.8 µM; viability: at the top concentration. An excerpt:
Assay Provider: Jason Cantor Ph.D.
Department of Biochemistry
University of Wisconsin-Madison, Madison, WI, USA
Chemical screening studies have identified drug sensitivities across hundreds of cancer cell lines but most putative therapeutics fail to translate. Discovery and development of drug candidates in models that more accurately reflect nutrient levels in human blood is a major challenge. Here we performed high-throughput screens in conventional versus Human Plasma-Like Medium (HPLM) to identify compounds that were "missed" when screening using the artificial culture condition. Sets of conditional anticancer compounds spanned phases of clinical development and included non-oncology drugs were assessed. […] We also traced conditional phenotypes for several chemotherapeutics to availability of HPLM-specific metabolites and confirmed others for compounds whose reported targets are encoded by nonessential genes. Our findings establish generalizable strategies for exploiting conditional lethality in HPLM to reveal therapeutic candidates and mechanisms of action in cancer cells.
Described herein are the results of each viability screens against three cell lines: NOMO1 (an acute myeloid leukemia cell line); P12-Ichikawa (a T-cell acute lymphoblastic leukemia); and SEM (a B-cell ALL). Each assay was screened using 3 different cell culture media: homemade human plasma-Like medium with 10% dialyzed fetal bovine serum (HPLM+ds); RPMI1640 with 10% untreated FBS and 5mM glucose (RPMI+s); and RPMI1640 with 10% dialyzed fetal bovine serum and 5 mM glucose (RPMI+ds).
PROTOCOL TABLE (as described by Inglese J, Shamu CE and Guy RK. 2007)
SEQUENCE No. (e.g., 1, 2, 3, etc.); […] (e.g., Cells, Incubation, Reagent, etc.); VALUE and DESCRIPTION.
1; Cells; 5 uL; white, solid bottom 1536-well Greiner assay plate.
2; Compounds; 23 nL; Kalypsis pin tool (Wako USA) equipped with a 1536-well pin head to transfer to the assay plates.
3; Incubation; 48 hours; 37C incubation.
4; Reagent; 3 uL; CellTiter Glo (Promega).
5; Incubation; 5 min, room temperature
6; Detection; Luminescence, Viewlux PerkinElmer.
NOTES (numbers refer to Sequence numbers above)
1. Briefly, 5 ul of cell reagent was dispensed using a Multidrop Combi Dispenser. The NOMO1 and SEM cells were plated at 500 cells/well and the P12-Ichikawa line at 1000 cells/well.
2. After seeding the cells, 23 nL of MIPE 4.1 library compounds (in DMSO) were added to each plate using a Kalypsys 1536 Pintool dispenser. Bortezomib at final concentration of […] and DMSO were added to each plate as positive and negative controls respectively. For each screen, MIPE 4.1 compounds were added over an eleven-point concentration range […] in 3-fold dilutions.
3. Each plate was covered with a stainless steel gasketed lid to prevent evaporation and incubated for 48 hour at 37C, 95% relative humidity, and 5% CO2.
4-5. Three microliter CellTilter-GloTM luminescent substrate mix (Promega) reagent was added to the assay plate and incubated at room temperature for 5 min.
6. The luminescence signal was measured using a ViewLux (PerkinElmer) multiplate reader with a 2 second exposure time per plate. Data for each compound were normalized as percent viability such that measurements for DMSO and the empty well controls in each plate were defined as 100% and 0%, respectively.
A general note: ATP-based viability assays read luminescence as a measure of living cells.
The viability is a read-out of living cells in per cent, often relative to untreated cells. As to `O=S(=O)(F)Cc1ccccc1`, the “viability” value was 80.5%.
In the case of `Cc1[nH]nc2ccc(-c3cncc(OC[C@@H](N)Cc4c[nH]c5ccccc45)c3)cc12`, the Potency is 0.59 µM (active).
For the molecule `CCN(CC)C(=O)c1ccc(C2=CC3(CCNCC3)Oc3cccc(O)c32)cc1`, the “viability” value was 80.2%.
Same read-out and setting: to `CN(C)CCN(C)CCc1ccc(Cl)c(Cl)c1` belongs 102%.
As to `CC=C(C)C(=O)O[C@H]1C(C)=C2[C@@H]3OC(=O)[C@@](C)(O)[C@@]3(O)[C@@H](OC(=O)CCC)C[C@](C)(OC(C)=O)[C@@H]2[C@@H]1OC(=O)CCCCCCC`, the Potency is 0.0332 µM (active).
Turning to `C[C@@H]1[C@@H](CC(C[C@H]2O[C@@H]3O[C@]4(C)CC[C@@H]5[C@H](C)CC[C@@H]([C@H]2C)[C@@]35OO4)C[S+](=O)([O-])c2ccc(COC(=O)N(C)C)cc2)O[C@@H]2O[C@]3(C)CC[C@H]4[C@H](C)CC[C@@H]1[C@@]24OO3` (stereo not given in full), the Potency is 0.418 µM (active).
Still for that read-out and setting: in the case of `Cc1ccccc1-n1c(Cn2cnc3c(N)ncnc32)nc2cccc(C)c2c1=O` it was 1.18 µM (active).
As for `CN[C@@H]1Cc2cccc3[nH]c(=O)n(c23)C1`, the “viability” value is 106%.
The same measure, in the same setting: to `COC1(CS(=O)c2ccccc2)CCN(CCc2c[nH]c3ccc(F)cc23)CC1` (stereo not given) belongs 95.3%; to `O=[N+]([O-])c1ncc[nH]1`, 82.7%.
Still for that read-out and setting: in the case of `COc1cc2cc(c1Cl)N(C)C(=O)C[C@H](OC(=O)C(C)C)[C@]1(C)O[C@H]1[C@H](C)[C@@H]1C[C@@](O)(NC(=O)O1)[C@H](OC)C=CC=C(C)C2` it was 1.57%.
Regarding `CCN1CCN(C(=O)Cc2ccc(Nc3ncc(F)c(Nc4ccc(C(=O)Nc5ccccc5Cl)cc4)n3)cc2)CC1`, the Potency is 5.9 µM (active).
Regarding `O=c1[nH]c2ccccc2n1CCCN1CCC(n2c(=O)[nH]c3cc(Cl)ccc32)CC1`, the “viability” value was 81.4%.
As to `O=C1CC[C@@]2(O)[C@H]3Cc4ccc(O)c5c4[C@@]2(CCN3CC2CC2)[C@H]1O5`, the “viability” value was 102%.
On to `C[C@@H]1CC[C@@]2(OC1)O[C@H]1C[C@H]3[C@@H]4CC=C5C[C@@H](O[C@@H]6O[C@H](CO)[C@@H](O[C@@H]7O[C@@H](C)[C@H](O)[C@@H](O)[C@@H]7O)[C@H](O)[C@@H]6O[C@@H]6O[C@@H](C)[C@H](O)[C@@H](O)[C@@H]6O)CC[C@]5(C)[C@@H]4CC[C@]3(C)[C@@H]1[C@H]2C`, for which the Potency was 14.8 µM (active).
`O=C(NCC1CCOCC1)c1cnc(Nc2ccc(Cl)cc2Cl)nc1C(F)(F)F`: the “viability” value was 88%.
On to `C[C@@H]1C[C@@H]([C@H](O)CC2CC(=O)NC(=O)C2)C(=O)[C@@H](C)C1`, for which the Potency is 0.332 µM (active).
Consider `Cc1cc(SCc2sc(-c3ccc(C(F)(F)F)c(F)c3)nc2C)ccc1OCC(=O)O`, for which the “viability” value is 105%.
For `NCC1(CC(=O)O)CCCCC1`, the “viability” value was 97.8%.
Still for that read-out and setting: to `CCOP(=O)(OCC)C(C)NC(=O)N(CCCl)N=O` (stereo not given) belongs 72.4%; to `C#CC1(O)CCC2C3CCC4=CC(=O)CCC4(C)C3CCC21C` (stereo not given), 111%.
Regarding `C#C[C@]1(O)C=C[C@@H]2[C@@H]3CCC4=CC(=O)CC[C@@H]4[C@H]3CC[C@@]21CC`, the “viability” value was 97.7%.
For `COc1ccc2c(c1OC)CN1CCc3cc4c(cc3C1C2)OCO4` (stereo not given), the Potency is 0.372 µM (active).
Consider `COc1cc(OC)c(OC)cc1C=O`, for which the “viability” value was 90.9%.
`O=C1CCC[C@@H]2[C@H]3CCCN4CCC[C@@H](CN12)[C@@H]34`: the “viability” value was 84%.
In the case of `COc1ccc(CC2NCCc3cc(OC)c(OC)cc32)cc1OC` (stereo not given), the Potency was 14.8 µM (active).
As to `COC(=O)[C@@H](N)CCCN=C(N)N[N+](=O)[O-]`, the “viability” value is 102%.
With `C[C@]12CC[C@@H]3c4ccc(OC(=O)N(CCCl)CCCl)cc4CC[C@H]3[C@@H]1CC[C@@H]2OP(=O)(O)O`, the Potency was 14.8 µM (active).
Same read-out and setting: to `CCNC(=O)C[C@@H]1N=C(c2ccc(Cl)cc2)c2cc(OC)ccc2-n2c(C)nnc21` belongs 1.05 µM (active).
Consider `CC(C)c1cccc(C(C)C)c1O`, for which the “viability” value was 97.8%.
On to `O=P1(NCCCl)OCCCN1CCCl` (stereo not given), for which the Potency is 14.8 µM (active).
For the molecule `COc1ccc2c(c1)[C@]13CCCCC1C(C2)N(C)CC3` (stereo not given in full), the “viability” value was 103%.
Still for that read-out and setting: to `COc1ccc(C(=O)c2c(C)n(CCN3CCOCC3)c3ccccc23)cc1` belongs 78.9%.
Same read-out and setting: to `Cc1nc(-c2ccc(-c3ccc(C(=O)N4CCc5cc6c(cc54)C4(CCN(C)CC4)CO6)cc3)c(C)c2)no1` belongs 101%; to `COc1cccc2c1[C@]13CCN(CC4CC4)[C@H](C2)[C@]1(OC)CCC(=O)C3`, 93.4%.
Same read-out and setting: in the case of `C[C@]12CC[C@H]3[C@@H](CCC4=CC(=O)CC[C@@]43C)[C@H]1CC[C@H]2O` it was 85.2%.
Take `C=C[C@@H]1CN2CCC1C[C@@H]2[C@@H](O)c1ccnc2ccccc12` (stereo not given in full): the Potency is 16.6 µM (active).
Consider `O=C(Nc1ccncc1)C(=O)c1cn(Cc2ccc(Cl)cc2)c2ccccc12`, for which the Potency was 0.0526 µM (active).
The same measure, in the same setting: in the case of `Cc1c(N)nc([C@H](CC(N)=O)NC[C@@H](N)C(N)=O)nc1C(=O)N[C@H](C(=O)N[C@@H](C)[C@H](O)[C@@H](C)C(=O)N[C@@H](C(=O)NCCc1nc(-c2nc(C(=O)NCCC[S+](C)C)cs2)cs1)[C@@H](C)O)C(O[C@H]1O[C@H](CO)[C@H](O)[C@@H](O)[C@@H]1O[C@H]1O[C@H](CO)[C@@H](O)[C@H](OC(N)=O)[C@H]1O)c1cnc[nH]1` (stereo not given in full) it was 3.32 µM (active).
Regarding `C[C@H]([C@H](O)CCC(C)(C)O)[C@H]1CC[C@@]2(O)C3=CC(=O)[C@@H]4C[C@@H](O)[C@@H](O)C[C@]4(C)[C@@H]3CC[C@]12C`, the “viability” value was 88.2%.
